# Source: the supplement of paper PMC8728848
# This excerpt belongs to a sample that is enriched for the strongest signals.
# B1: Pbx2 (Cryptococcus neoformans) (protein)
# chain: AVSPLPSSTELVFYSQKRRRRRICSTATGSLSTPDPTRMTSDPYKRVGMRFSSVPRLLITFLSLLLLVSAAPPCVRFADYDSINQMFIDGGPGTKVLLCPNRLYRLSGPIIFTAADQEIATYGYPTGSERAVLRVEGRNTATAIQGDCRRCARVSVKNLVVDGNRKKLGRMRDFQLATGLVVLGGNEGQSIQNSWIKNPRGFTAIHIREGDKLQCSGARVEKNEIGPVGEEYDPEKDGDDPEMSPLGRPLADGVSIACRDSFIRDNTFRDNTDAAIVVYCSPGTLIHANHIFAQSLSAMAGILMVDSTPFNGDYTGTVVRSNIIDAVSRTIRVGIGIGPTVWSDDTETILTGGSVIGNGLKGRYMGYGIAAAGLKQWTIKDNWDEAKHEGRKSARCFDEPVNPDPIGLLYNRPTMEDCTVQSGFADHDFQYLVCIDGLYDKTNPPKHDPAPLAHDPSPTNAQEDNTVQQDGGDSKSKSIEQPREASDIEAEPSVEKMFSTGSEMMDDVLEHSHQRMHEVIDHLSRRIDILGAASAGKGSGDSKISEVLDPAMSSHLEKLQRKIEHLEFSLRSQIETAIQLRSAIQGWDQEMALVTDWEYDILLDVRHKLELSSYPHDQPLDPRLMRGQSYLNNEAVLVDDHSHPSLEGENLRAMSDRARLNANEEA
# Tests used:
# Assay in all cases: glycan array binding signal (z-score within array); higher = stronger binding
# Details in all cases: glycan notation: IUPAC condensed, linker removed
# [1] = biological target: GlcNAc(b1-3)Gal(b1-4)GlcNAc(b1-3)Gal(b1-4)GlcNAc(b1-2)Man(a1-3)[GlcNAc(b1-3)Gal(b1-4)GlcNAc(b1-3)Gal(b1-4)GlcNAc(b1-2)Man(a1-6)]Man(b1-4)GlcNAc(b1-4)GlcNAc
# Method in brief: (§1)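 The Consortium for Functional Glycomics database supplied 3228 glycan arrays, of which those lacking an available protein sequence were dropped. The binding signal, a within-array Z-score, was averaged across arrays of the same protein sequence and across linkers. Negative scores can be read as non-binding.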
# [2] = biological target: GlcNAc(b1-3)Gal(b1-4)GlcNAc(b1-3)Gal(b1-4)GlcNAc(b1-2)[GlcNAc(b1-3)Gal(b1-4)GlcNAc(b1-3)Gal(b1-4)GlcNAc(b1-6)]Man(a1-6)[GlcNAc(b1-3)Gal(b1-4)GlcNAc(b1-3)Gal(b1-4)GlcNAc(b1-2)Man(a1-3)]Man(b1-4)GlcNAc(b1-4)[Fuc(a1-6)]GlcNAc
# Method in brief: as §1
# [3] = biological target: GlcNAc(b1-4)GlcNAc(b1-4)GlcNAc
# Method in brief: as §1
# [4] = biological target: GlcNAc6S(b1-3)Gal(b1-4)GlcNAc
# Method in brief: as §1
# [5] = biological target: Man(a1-2)Man(a1-3)[Man(a1-6)]Man(a1-6)[Man(a1-2)Man(a1-3)]Man(b1-4)GlcNAc(b1-4)GlcNAc
# Method in brief: as §1
# [6] = biological target: Man(a1-2)Man(a1-6)[Man(a1-3)]Man(a1-6)[Man(a1-2)Man(a1-2)Man(a1-3)]Man(b1-4)GlcNAc(b1-4)GlcNAc
# Method in brief: as §1
# [7] = biological target: Neu5Ac(a2-3)Gal(b1-3)[GlcNAc(b1-6)]GalNAc
# Method in brief: as §1
# [8] = biological target: Neu5Ac(a2-3)Gal(b1-4)GlcNAc(b1-2)Man
# Method in brief: as §1
# [9] = biological target: Neu5Ac(a2-3)Gal(b1-4)GlcNAc(b1-2)[Neu5Ac(a2-3)Gal(b1-4)GlcNAc(b1-6)]Man(a1-6)[Neu5Ac(a2-3)Gal(b1-4)GlcNAc(b1-2)Man(a1-3)]Man(b1-4)GlcNAc(b1-4)GlcNAc
# Method in brief: as §1
# [10] = biological target: Neu5Ac(a2-3)Gal(b1-4)GlcNAc(b1-3)Gal(b1-4)GlcNAc(b1-3)Gal(b1-4)GlcNAc
# Method in brief: as §1
# [11] = biological target: Neu5Ac(a2-3)[GalNAc(b1-4)]Gal(b1-4)GlcNAc(b1-3)GalNAc
# Method in brief: as §1
# [12] = biological target: Neu5Ac(a2-6)Gal(b1-4)GlcNAc(b1-2)Man
# Method in brief: as §1
# [13] = biological target: Neu5Ac(a2-6)Gal(b1-4)GlcNAc(b1-3)Gal(b1-3)GlcNAc
# Method in brief: as §1
# [14] = biological target: Neu5Ac(a2-8)Neu5Ac(a2-3)[Gal(b1-3)GalNAc(b1-4)]Gal(b1-4)Glc
# Method in brief: as §1
# [15] = biological target: Neu5Ac(a2-8)Neu5Ac(a2-3)[GalNAc(b1-4)]Gal(b1-4)Glc
# Method in brief: as §1
# [16] = biological target: Neu5Ac(a2-8)Neu5Ac(a2-8)Neu5Ac(a2-3)[GalNAc(b1-4)]Gal(b1-4)Glc
# Method in brief: as §1
# [17] = biological target: Neu5Gc(a2-3)Gal(b1-3)[Fuc(a1-4)]GlcNAc
# Method in brief: as §1
# [18] = biological target: Neu5Gc(a2-3)Gal(b1-4)Glc
# Method in brief: as §1
# [19] = biological target: Neu5Gc(a2-6)Gal(b1-4)GlcNAc
# Method in brief: as §1
binder,measurement,setting,value
B1,glycan array binding signal (z-score),[1],3.17
same,glycan array binding signal (z-score),[2],1.33
same,glycan array binding signal (z-score),[3],-0.147
same,glycan array binding signal (z-score),[4],-0.104
same,glycan array binding signal (z-score),[5],-0.065
same,glycan array binding signal (z-score),[6],0.275
same,glycan array binding signal (z-score),[7],-0.075
same,glycan array binding signal (z-score),[8],4.34
same,glycan array binding signal (z-score),[9],0.027
same,glycan array binding signal (z-score),[10],-0.461
same,glycan array binding signal (z-score),[11],-0.206
same,glycan array binding signal (z-score),[12],0.729
same,glycan array binding signal (z-score),[13],-0.368
same,glycan array binding signal (z-score),[14],0.256
same,glycan array binding signal (z-score),[15],-0.131
same,glycan array binding signal (z-score),[16],0.212
same,glycan array binding signal (z-score),[17],-0.266
same,glycan array binding signal (z-score),[18],-0.241
same,glycan array binding signal (z-score),[19],-0.317
